Experimental data as given in PubChem BioAssay.
The source made the active and inactive calls.

Tests used:
[1] = small molecules captured by biotinylated probe aFSTL3 – biochemical, small-molecule microarray, fluorescence 635/667, stem cell growth factor project, primary screen (AID 1064); conditions: higher = more signal;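 also: measures binding of the biotinylated anti-FSTL3 antibody to printed compounds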
[2] = binders from COS7 lysate, DM2A8 probe, primary screen, torsin A project, cell lysate, small-molecule microarray, fluorescence 635/667 (AID 1065); conditions: higher = more signal, COS7 lysate expressing mutant human TOR1A
[3] = small molecules captured by biotinylated probe aFGF2 – biochemical, small-molecule microarray, fluorescence 635/667, stem cell growth factor project, primary screen (AID 1067); conditions: higher = more signal;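 also: measures binding of biotinylated aFGF2 protein to printed compounds on slides; z-score merges feature fluorescence and signal-to-noise across triplicate slides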
[4] = small molecules captured by biotinylated probe aFGF10 – biochemical, small-molecule microarray, fluorescence 635/667, stem cell growth factor project, primary screen (AID 1071); conditions: higher = more signal;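 also: score merges 667 nm spot intensity and signal to noise from triplicate slides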
[5] = target: Neurogenic locus notch homolog protein 2 (Homo sapiens) (UniProt Q04721); experiment: small molecules binding Notch2 protein – biochemical, small-molecule microarray, 635 nm fluorescence, stem cell growth factors, primary screen (AID 1073); conditions: higher = more signal
[6] = target: Pro-neuregulin-1, membrane-bound isoform (Homo sapiens) (UniProt Q02297); experiment: small molecules binding neuregulin-1 protein – biochemical, small-molecule microarray, fluorescence 635/667, psychiatric disease protein project, primary screen (AID 1075); conditions: NRG1 binding, 635 nm fluorescence, higher = more signal;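 also: score combines 667 nm spot fluorescence with signal to noise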
Pro-neuregulin-1, membrane-bound isoform (Homo sapiens), sequence (Q02297 whole entry, looked up, the tested form may be a part, canonical isoform): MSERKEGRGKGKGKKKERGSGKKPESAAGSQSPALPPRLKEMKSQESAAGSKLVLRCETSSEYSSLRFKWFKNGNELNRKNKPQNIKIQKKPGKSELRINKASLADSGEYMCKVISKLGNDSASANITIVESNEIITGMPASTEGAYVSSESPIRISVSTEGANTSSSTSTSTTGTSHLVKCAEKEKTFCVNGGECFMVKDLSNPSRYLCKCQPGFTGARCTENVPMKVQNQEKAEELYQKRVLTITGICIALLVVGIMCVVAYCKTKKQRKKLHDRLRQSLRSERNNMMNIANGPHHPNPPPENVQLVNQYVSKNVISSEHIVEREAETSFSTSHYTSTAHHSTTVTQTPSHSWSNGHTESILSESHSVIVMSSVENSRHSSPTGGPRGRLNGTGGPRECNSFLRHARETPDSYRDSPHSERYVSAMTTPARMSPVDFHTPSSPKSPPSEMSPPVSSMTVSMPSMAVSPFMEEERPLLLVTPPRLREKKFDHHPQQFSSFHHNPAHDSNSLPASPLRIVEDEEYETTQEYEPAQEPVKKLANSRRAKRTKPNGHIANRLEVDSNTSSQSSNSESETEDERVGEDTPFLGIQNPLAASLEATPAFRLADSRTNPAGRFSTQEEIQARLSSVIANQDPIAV

[7] = test system: Neuregulin-1 EGF-like domain; experiment: small molecules binding NRG1 EGF domain – biochemical, small-molecule microarray, 635 nm fluorescence, primary screen (AID 1081); conditions: higher = more signal;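 also: binding of the protein to compounds printed on small-molecule microarray slides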
[8] = FRG1 expression reporter modulators in myotubes – cell-based, C2C12 myotubes, firefly/Renilla luciferase, luminescence, FRG1 inhibition for FSHD, primary screen (AID 1084); conditions: FRG1 promoter luciferase, higher = more signal, called active from +8 up or from −8 down
[9] = small molecules captured by biotinylated probe aFST – biochemical, small-molecule microarray, fluorescence 635/667, stem cell growth factor project, primary screen (AID 1086); conditions: higher = more signal;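 also: score merges 667 nm fluorescence with signal-to-noise of each printed compound spot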
[10] = binders of probe aHhip on microarray, primary screen, stem cell growth factor project, biochemical, small-molecule microarray, fluorescence 635/667 (AID 1087); conditions: higher = more signal;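 also: score merges spot fluorescence at 667nm with spot signal to noise ratio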
[11] = test system: PRMT1 (protein arginine N-methyltransferase 1); experiment: small molecules binding arginine methyltransferase PRMT1 – biochemical, small-molecule microarray, 635 nm fluorescence, primary screen (AID 1088); conditions: higher = more signal;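 also: binding of Prmt1 protein to compounds spotted on small-molecule microarray slides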
[12] = growth effects on S. cerevisiae YJM789 – YJM789 clinical isolate, OD600, 24 h, basal, primary screen (AID 1089); conditions: higher = more signal, called active from +8 up or from −8 down;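 also: growth of clinical yeast isolate S. cerevisiae YJM 789 seeded 1000 cells per well; test concentration not given here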
[13] = S. pombe growth modifiers, basal conditions – strain 972, OD600, 24 h, no modulator, primary screen (AID 1090);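 also: basal condition with compound alone and no growth modifier present; test concentration not given here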; conditions: S. pombe 972 growth, higher = more signal, called active from +8 up or from −8 down
[14] = budding yeast growth modifiers under rapamycin – strain BY4716, OD600, 96 h, primary screen (AID 1091); also: test concentration not given here; conditions: S. cerevisiae BY4716 + rapamycin, higher = more signal, called active from +8 up or from −8 down
[15] = target: Torsin-1A-interacting protein 2 (Homo sapiens) (UniProt Q8NFQ8); experiment: small molecules binding lysate-expressed LULL1 – cell lysate, human LULL1 lysate, 635/667 nm fluorescence, primary screen (AID 1092); conditions: small-molecule microarray, hLULL1 lysate binding, 635 nm fluorescence; higher = more signal;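 also: probe is lysate of COS7 cells overexpressing human LULL1; score merges per-feature 667 nm fluorescence with signal-to-noise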
Torsin-1A-interacting protein 2 (Homo sapiens), sequence (Q8NFQ8 whole entry, looked up): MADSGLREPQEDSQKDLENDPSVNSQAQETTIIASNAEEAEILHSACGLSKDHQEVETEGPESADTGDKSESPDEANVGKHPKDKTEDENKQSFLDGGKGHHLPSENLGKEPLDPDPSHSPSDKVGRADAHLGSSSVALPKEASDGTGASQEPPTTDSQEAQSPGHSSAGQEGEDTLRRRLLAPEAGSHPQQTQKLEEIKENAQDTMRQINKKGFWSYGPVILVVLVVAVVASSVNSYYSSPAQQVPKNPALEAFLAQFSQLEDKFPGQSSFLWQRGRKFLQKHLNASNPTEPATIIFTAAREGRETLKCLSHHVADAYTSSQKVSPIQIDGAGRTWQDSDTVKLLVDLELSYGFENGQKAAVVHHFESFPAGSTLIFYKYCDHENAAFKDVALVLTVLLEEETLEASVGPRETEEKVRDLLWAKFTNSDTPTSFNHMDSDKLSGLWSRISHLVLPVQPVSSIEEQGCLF

[16] = optical density change of DRC41 E. coli – strain DRC41, OD650, 24 h, E. coli filamentation project, primary screen (AID 1093);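 also: MC1000 strain lacking acrAB efflux and sulA so SOS filamentation is blocked; test concentration not given here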; conditions: E. coli DRC41 growth, higher = more signal, called active from +8 up or from −8 down
[17] = probe aLefty2 binding to arrayed compounds – biochemical, biotinylated probe, 635/667 nm fluorescence, primary screen (AID 1094); conditions: small-molecule microarray, higher = more signal;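 also: score merges spot fluorescence near 667 nm with spot signal-to-noise ratio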
[18] = test system: Noggin (protein binding on small-molecule microarray); experiment: small molecules binding Noggin protein – biochemical, 635/667 nm fluorescence, primary screen (AID 1095); conditions: 635 nm fluorescence, higher = more signal;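 also: score merges 667 nm feature fluorescence with signal to noise over triplicate slides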
[19] = target: Neurogenic locus notch homolog protein 3 (Homo sapiens) (UniProt Q9UM47); experiment: small molecules binding NOTCH3 protein – biochemical, 635/667 nm fluorescence, primary screen (AID 1096); conditions: small-molecule microarray, 635 nm fluorescence, higher = more signal
Neurogenic locus notch homolog protein 3 (Homo sapiens), sequence (Q9UM47 whole entry, looked up): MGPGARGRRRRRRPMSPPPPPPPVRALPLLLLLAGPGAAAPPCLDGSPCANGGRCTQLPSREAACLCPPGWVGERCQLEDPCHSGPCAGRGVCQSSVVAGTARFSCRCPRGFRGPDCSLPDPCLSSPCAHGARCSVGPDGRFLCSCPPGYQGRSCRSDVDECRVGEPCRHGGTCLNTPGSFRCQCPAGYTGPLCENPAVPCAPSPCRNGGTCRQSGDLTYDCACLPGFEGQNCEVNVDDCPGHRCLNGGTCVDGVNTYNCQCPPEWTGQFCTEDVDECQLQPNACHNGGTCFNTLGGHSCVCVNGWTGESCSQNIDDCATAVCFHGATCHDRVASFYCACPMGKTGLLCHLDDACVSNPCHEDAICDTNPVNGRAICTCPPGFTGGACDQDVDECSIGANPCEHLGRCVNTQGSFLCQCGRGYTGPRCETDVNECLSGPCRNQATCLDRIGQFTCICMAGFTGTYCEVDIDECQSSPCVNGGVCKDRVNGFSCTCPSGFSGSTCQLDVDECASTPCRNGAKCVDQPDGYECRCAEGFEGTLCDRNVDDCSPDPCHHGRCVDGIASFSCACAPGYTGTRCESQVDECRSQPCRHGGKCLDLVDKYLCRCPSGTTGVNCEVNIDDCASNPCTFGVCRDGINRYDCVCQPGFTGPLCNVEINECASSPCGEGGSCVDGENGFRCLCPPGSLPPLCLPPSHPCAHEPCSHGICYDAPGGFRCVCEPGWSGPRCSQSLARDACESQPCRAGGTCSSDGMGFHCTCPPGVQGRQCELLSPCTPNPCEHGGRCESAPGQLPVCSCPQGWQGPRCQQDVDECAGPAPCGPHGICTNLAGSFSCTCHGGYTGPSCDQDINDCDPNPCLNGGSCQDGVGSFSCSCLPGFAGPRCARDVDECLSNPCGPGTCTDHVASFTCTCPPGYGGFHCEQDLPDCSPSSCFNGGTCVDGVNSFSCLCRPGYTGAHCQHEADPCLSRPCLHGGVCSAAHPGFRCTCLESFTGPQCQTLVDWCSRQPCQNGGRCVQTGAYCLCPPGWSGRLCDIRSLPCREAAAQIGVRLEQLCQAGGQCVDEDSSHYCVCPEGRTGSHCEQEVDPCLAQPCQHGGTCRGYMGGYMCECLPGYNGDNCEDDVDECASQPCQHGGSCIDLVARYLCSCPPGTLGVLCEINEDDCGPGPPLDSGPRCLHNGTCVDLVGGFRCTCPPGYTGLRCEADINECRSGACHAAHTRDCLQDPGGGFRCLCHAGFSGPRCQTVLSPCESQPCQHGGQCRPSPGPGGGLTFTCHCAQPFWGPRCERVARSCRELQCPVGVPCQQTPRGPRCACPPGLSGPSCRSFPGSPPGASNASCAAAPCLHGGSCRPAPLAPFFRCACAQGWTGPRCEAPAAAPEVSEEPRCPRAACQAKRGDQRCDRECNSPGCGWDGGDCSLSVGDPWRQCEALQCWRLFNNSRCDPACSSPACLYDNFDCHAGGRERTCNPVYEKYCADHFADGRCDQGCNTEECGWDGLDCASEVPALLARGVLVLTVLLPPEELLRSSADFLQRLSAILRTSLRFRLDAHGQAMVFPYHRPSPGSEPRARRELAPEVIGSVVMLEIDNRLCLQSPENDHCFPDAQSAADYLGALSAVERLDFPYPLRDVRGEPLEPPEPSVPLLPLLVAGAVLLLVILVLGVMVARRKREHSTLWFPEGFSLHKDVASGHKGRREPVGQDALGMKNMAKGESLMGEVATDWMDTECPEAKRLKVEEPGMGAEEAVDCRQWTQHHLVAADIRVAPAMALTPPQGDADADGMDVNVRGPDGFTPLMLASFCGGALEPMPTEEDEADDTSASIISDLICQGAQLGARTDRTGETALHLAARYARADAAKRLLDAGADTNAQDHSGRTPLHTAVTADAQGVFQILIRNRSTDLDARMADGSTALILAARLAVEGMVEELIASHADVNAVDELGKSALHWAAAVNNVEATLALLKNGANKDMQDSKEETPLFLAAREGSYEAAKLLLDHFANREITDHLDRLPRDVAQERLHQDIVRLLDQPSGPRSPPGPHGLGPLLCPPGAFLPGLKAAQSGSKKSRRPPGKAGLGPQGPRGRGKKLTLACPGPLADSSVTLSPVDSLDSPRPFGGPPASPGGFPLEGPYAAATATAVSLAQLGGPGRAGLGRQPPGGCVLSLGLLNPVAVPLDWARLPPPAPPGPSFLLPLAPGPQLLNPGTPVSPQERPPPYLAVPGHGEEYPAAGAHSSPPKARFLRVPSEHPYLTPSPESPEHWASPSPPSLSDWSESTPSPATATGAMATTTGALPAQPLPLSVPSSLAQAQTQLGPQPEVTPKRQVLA

[20] = probe aEGFR binding to arrayed compounds – biochemical, biotinylated probe, 635/667 nm fluorescence, primary screen (AID 1097); conditions: small-molecule microarray, higher = more signal;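 also: probe is a biotinylated anti-EGFR antibody binding compounds printed on slides; score combines fluorescence near 667 nm and signal to noise of each spot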

Row | Structure (SMILES) | composite z-score [1] | composite z-score [2] | composite z-score [3] | composite z-score [4] | composite z-score [5] | composite z-score [6] | composite z-score [7] | z-score [8] | composite z-score [9] | composite z-score [10] | composite z-score [11] | z-score [12] | z-score [13] | z-score [14] | composite z-score [15] | z-score [16] | composite z-score [17] | composite z-score [18] | composite z-score [19] | composite z-score [20]
1 | CN(C)CCCNC(=O)[C@@]1(Cc2ccccc2I)c2ccccc2C(=O)N(Cc2ccccc2Cl)[C@H]1c1ccc(CO)cc1 | 1.17 | -0.576 | 0.0516 | 0.617 | 0.0497 | 1.47 | 1.25 | -2.07 (inactive) | 0.294 | -0.181 | 0.9 | -0.531 (inactive) | -19.8 (active) | -2.99 (inactive) | 2.78 | -1.7 (inactive) | 0.222 | -0.819 | -0.063 | 0.147
2 | COC(=O)[C@@]1(Cc2ccccc2)[C@H]2c3cc(C(=O)N(C)C)n(Cc4ccccn4)c3C[C@H]2CN1C(=O)c1ccccc1 | 0.907 | 1.6 | 0.305 | 0.76 | 1.15 | 2.33 | 1.31 | 1.01 (inactive) | 1.27 | 0.0302 | 0.664 | 0.249 (inactive) | 0.87 (inactive) | 0.963 (inactive) | 3.68 | -0.537 (inactive) | 0.506 | -0.793 | 1.11 | 0.309
3 | CCCC=C(CCC)[C@@H](NS(=O)(=O)c1ccccc1)c1ccc(C(F)(F)F)cc1 | -0.201 | 0.322 | 0.174 | 0.96 | 1.55 | 1.52 | 1.13 | -2.28 (inactive) | 1.05 | 0.28 | 1.39 | 0.3 (inactive) | 1.39 (inactive) | 12.1 (active) | 3.47 | -0.644 (inactive) | 0.413 | 0.554 | 1.08 | 0.132
4 | O=C1N(CCS(=O)(=O)c2ccccc2)c2ccccc2[C@H]2OC(c3ccc(OCCCO)cc3)=N[C@@]12CCS(=O)(=O)c1ccccc1 | 2.15 | 0.625 | 0.415 | 0.202 | 1.5 | 1.38 | 1.36 | -0.938 (inactive) | 1.43 | 0.772 | 1.55 | 2.95 (inactive) | 2.54 (inactive) | 7.94 (inactive) | 3.1 | 0.8 (inactive) | 0.856 | 1.08 | 1.07 | 0.723
5 | COC(=O)[C@@]1(Cc2ccccc2)[C@H]2c3cc(C(=O)N(C)C)n(Cc4ccc(O)c(OC)c4)c3C[C@H]2CN1C(=O)c1ccccc1 | 0.709 | 1.36 | 0.0487 | 0.523 | 1.56 | 0.934 | 1.24 | 3.26 (inactive) | 1.91 | 2.58 | 1.18 | 0.473 (inactive) | -0.455 (inactive) | 0.836 (inactive) | 2.74 | 0.195 (inactive) | -0.0203 | -0.372 | 0.895 | 0.38
6 | CC(C)C[C@@H]1NC(=O)[C@@]23C(=O)N[C@@H](Cc4ccccc4)C2[C@H](C)[C@@]2(C)O[C@H]2C3/C=C/C/C=C\CNC(=O)[C@@H]2CCCN2C1=O (stereo not given in full) | -0.566 | 0.0462 | -0.106 | -0.0448 | -0.385 | -0.492 | -0.378 | 2.09 (inactive) | 0.0833 | -0.0994 | -0.653 | 0.0289 (inactive) | -0.151 (inactive) | -0.453 (inactive) | 0.0315 | -0.762 (inactive) | -0.223 | 0.326 | -0.46 | -0.121
7 | CN1C(=O)C2C=CC(C(O)c3cccc4ccccc34)N(NC(=O)OC(C)(C)C)C2C1=O (stereo not given) | 1.07 | 1.79 | 0.194 | 0.586 | 1.37 | 2.11 | 1.15 | 0.93 (inactive) | 1.4 | -0.0296 | 1.25 | -1.04 (inactive) | -0.397 (inactive) | -0.0612 (inactive) | 2.63 | -0.094 (inactive) | 0.712 | -0.773 | 1.02 | 0.37
8 | CC(C)CNC(=O)[C@@]1(C)c2ccccc2C(=O)N(Cc2ccccc2)[C@H]1c1ccc(CO)cc1 | 1.69 | -1.04 | -0.206 | -1.42 | -0.762 | 0.839 | 0.614 | -1.26 (inactive) | 0.267 | -0.164 | -0.579 | -1.79 (inactive) | -0.849 (inactive) | -0.879 (inactive) | 3.04 | -0.483 (inactive) | 0.0397 | -1.79 | -0.643 | -0.285
9 | COCCOC(=O)N1C(=O)[C@@]2(c3cc(C#CCCO)ccc31)[C@H](c1ccc(OCCO)cc1)N1[C@H](c3ccccc3)[C@H](c3ccccc3)OC(=O)[C@H]1[C@@H]2C(=O)N1CCc2cc(OC)c(OC)cc2C1 | -0.392 | 0.444 | -0.0732 | 0.375 | 0.921 | 0.635 | 1.25 | -0.355 (inactive) | 0.159 | -0.0618 | 1.55 | 2.59 (inactive) | 1.28 (inactive) | 4.19 (inactive) | 2.48 | 0.37 (inactive) | 0.022 | 1.05 | 1.13 | 0.0365
10 | O=C1C2C=CC(C(O)c3cccc4ccccc34)N(Nc3ccccc3)C2C(=O)N1c1ccccc1 (stereo not given) | -0.0673 | 0.113 | 0.127 | 0.822 | 1.61 | 1.89 | 1.19 | -1.41 (inactive) | 1.55 | -0.261 | 1.56 | 0.487 (inactive) | -0.251 (inactive) | -0.0667 (inactive) | 3.16 | -1.07 (inactive) | 0.343 | 0.428 | 1.04 | -0.0271
11 | N#Cc1ccc(NN2C(C(O)c3ccccc3)C=CC3C(=O)N(c4ccccc4)C(=O)C32)cc1 (stereo not given) | 0.0243 | -0.0347 | 0.111 | 0.379 | 0.639 | 1.15 | 1.09 | 0.474 (inactive) | 0.64 | -0.151 | -0.827 | -0.541 (inactive) | 0.836 (inactive) | 1.77 (inactive) | 3.29 | -0.676 (inactive) | 0.228 | -0.229 | 0.552 | -0.0531
